# Source: PubChem BioAssay (Tox21)
# Records with an inconclusive call do not appear. Activity calls are given as the source filed them. The call rests on the fitted dose curve.
# Molecular target: Acetylcholinesterase (Homo sapiens) (UniProt P22303)
# Experiment: Acetylcholinesterase (AChE) small molecule antagonists: colormetric cell-based qHTS assay (AID 1347395); further: nearly all actives have a fitted effect of over 30% in size
# Conditions: SH-SY5Y cells AChE activity, colorimetric (Ellman); series mostly up to 115 µM; activity, negative = inhibition: at the top concentration
# In short: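 Homogeneous whole-cell format. SH-SY5Y cells seeded overnight, dosed with compound (30 min, 37 C, 5% CO2), then given DTNB/acetylthiocholine cocktail for 90 min at 37 C; colorimetric signal.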
# On the % scale 0 is the no-effect control and ±100 the full control effect.
# Sequence of Acetylcholinesterase (Homo sapiens) (P22303 whole entry, looked up): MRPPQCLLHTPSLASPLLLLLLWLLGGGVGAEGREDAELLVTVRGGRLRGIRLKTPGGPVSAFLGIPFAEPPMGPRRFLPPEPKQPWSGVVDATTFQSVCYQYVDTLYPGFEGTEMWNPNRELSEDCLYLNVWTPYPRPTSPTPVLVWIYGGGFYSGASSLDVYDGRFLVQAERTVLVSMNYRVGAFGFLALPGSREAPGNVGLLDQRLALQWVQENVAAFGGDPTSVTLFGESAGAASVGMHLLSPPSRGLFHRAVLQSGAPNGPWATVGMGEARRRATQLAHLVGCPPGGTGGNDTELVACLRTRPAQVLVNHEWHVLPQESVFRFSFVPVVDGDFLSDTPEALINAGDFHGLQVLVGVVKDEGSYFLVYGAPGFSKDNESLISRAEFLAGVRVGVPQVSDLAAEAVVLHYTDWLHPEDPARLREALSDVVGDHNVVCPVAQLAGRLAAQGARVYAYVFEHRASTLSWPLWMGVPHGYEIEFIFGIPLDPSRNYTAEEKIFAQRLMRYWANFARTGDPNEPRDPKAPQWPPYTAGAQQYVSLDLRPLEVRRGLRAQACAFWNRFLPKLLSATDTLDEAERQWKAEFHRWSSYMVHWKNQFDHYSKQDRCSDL
Structure (SMILES),"activity, negative = inhibition",Potency
CCC/C=C(\C=O)CC,8.91% (inactive),
CC1(C)C(=O)N(Cl)C(=O)N1Br,-6.08% (inactive),
Oc1ccccc1Cc1ccccc1O,-0.815% (inactive),
CCCCCCCC(=O)OCC(COC(=O)CCCCCCC)OC(=O)CCCCCCC,,inactive
N=c1nc(N2CCCCC2)cc(N)n1O,-3.79% [at 52.9 µM] (inactive),
COc1cc(C(=O)NCCCCCC(=O)O)cc(OC)c1OC,0.924% [at 52.9 µM] (inactive),
CCn1cc(C(=O)O)c(=O)c2cnc(N3CCNCC3)nc21,1.96% [at 52.9 µM] (inactive),
CCCCCCCC/C=C\CCCCCCCC(=O)OCCOC(=O)CCCCCCC/C=C\CCCCCCCC,-7.26% (inactive),
O=C(c1ccc(O)cc1)c1ccc(Cl)cc1,1.01% (inactive),
CC(C)(C)C1=CC(=O)C(C(C)(C)C)=CC1=O,15% [at 52.9 µM] (inactive),
CN(C)c1ccc(Cc2ccc(N(C)C)cc2)cc1,,inactive
CCC[C@H](N[C@@H](C)C(=O)N1[C@H](C(=O)O)C[C@@H]2CCCC[C@@H]21)C(=O)OCC,,inactive
O=c1c(O)c(-c2ccc(O)c(O)c2)oc2cc(O)cc(O)c12,,inactive
COP(=O)(OC)OC(c1ccc(Cl)cc1)P(=O)(OC)OC (stereo unspecified),3.19% [at 52.9 µM] (inactive),
O=C(c1ccccc1)c1ccc(O)c(O)c1O,,inactive
O=[N+]([O-])c1ccc(CO)cc1,-0.462% (inactive),
CC(C)N1C(=O)c2ccccc2C1=O,-3.23% (inactive),
C1COCO1,1.69% (inactive),
COCCOC[C@H](CC1(C(=O)NC2CCC(C(=O)O)CC2)CCCC1)C(=O)Oc1ccc2c(c1)CCC2 (stereo partly specified),4.94% (inactive),
CC(C)COC(=O)/C=C/c1ccccc1,-0.804% (inactive),
C[C@@H]1NC(=O)[C@@H](N)CNC(=O)[C@H](C2CCNC(N)=N2)NC(=O)/C(=C/NC(N)=O)NC(=O)[C@H](CNC(=O)C[C@@H](N)CCCN)NC1=O (stereo partly specified),-1.67% [at 0.435 µM] (inactive),
